# Laboratory results as given in PubChem BioAssay AID743148 (Broad Institute, 2013).
# Active and inactive are the calls of the source.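 Rule for the calls: active = fitted half-maximal signal loss reached at or below twice the highest valid dose tested; inconclusive = flat curve with 30 to 70% loss, or a poor fit; inactive = the rest, including signal gain.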
# Test: viability loss in HepG2 liver cells – cell-based, CellTiter-Glo luminescence, dry powder, set 4, cytotoxicity control, dose response (AID 743148)
# Settings: CellTiter-Glo ATP luminescence, 72 h; series mostly up to 26 µM
row,Structure (SMILES),outcome
1,C[C@@H]1CC(=O)NN=C1c1ccc(F)c(F)c1,inactive
2,C[C@H]1CC(=O)NN=C1c1ccc(N2CCOCC2)c(F)c1,inactive
3,CC(=O)Nc1ccc(C2=NNC(=O)C[C@H]2C)cc1[N+](=O)[O-],inactive
4,CCN1N=C(c2ccc(N(CC)CC)cc2)[C@H](C)CC1=O,inactive
5,O=C1CN2Cc3c(ccc(Cl)c3Cl)N=C2N1,inactive
6,C[C@@H]1CC(=O)NN=C1c1ccc(C2CCCCC2)cc1,inactive
7,C[C@@H]1CC(=O)NN=C1c1ccc(-c2cncnc2)cc1,inactive
8,C[C@@H]1CC(=O)NN=C1c1ccc(N2CCOCC2)c(F)c1,inactive
9,CCN(CC)c1ccc(C2=NNC(=O)CC2C)cc1[N+](=O)[O-] (stereo not drawn),inactive
10,C[C@@H]1CC(=O)NN=C1c1ccc(N2CCOCC2)cc1,inactive
11,C[C@@H]1CC(=O)NN=C1c1ccc(Cl)cc1,inactive
12,COc1cc2c(cc1OC)-c1cc(=Nc3c(C)cc(C)cc3C)n(C)c(=O)n1CC2,inactive
13,Cn1c(NC(=O)c2ccccc2)nc2ccccc21,inactive
